# Reference: PubChem BioAssay
# Calls of active or inactive are those of the source. Cut-off read from the data, not from the text of the source, unless noted: active = inhibition above about 80%; inactive = the rest.
# Key:
# [1] = LFS_MB_P medulloblastoma growth inhibition, cell-based, chromothripsis tumors, cisplatin or BGB combos (AID 1671449); settings: LFS_MB_P medulloblastoma cells;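 note: cells exposed for 96 hours; 0% = vehicle DMSO and 100% = killing by high DMSO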
# [2] = HDN33 neuroblastoma growth inhibition, cell-based, chromothripsis tumors, cisplatin or BGB combos (AID 1671450); settings: HDN33 neuroblastoma cells, stronger effect = higher value;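 note: cells exposed to compound for four days; 0% = vehicle DMSO and 100% = cell killing by high DMSO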
# [3] = ICB984 medulloblastoma cell growth inhibition, synergistic combos for chromothripsis tumors, cisplatin or BGB combos (AID 1671451; call rule not given here;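 note: cells exposed for 96 hours before readout; 0% = vehicle DMSO and 100% = killing by high DMSO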); settings: ICB984 medulloblastoma cells, drug combinations, stronger effect = higher value
# [4] = LFS_MB_1R medulloblastoma cell growth inhibition, synergistic combos for chromothripsis tumors, cisplatin or BGB combos (AID 1671452); settings: LFS_MB_1R medulloblastoma cells, stronger effect = higher value;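 note: cells exposed for 96 hours before readout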
# [5] = HTB85 osteosarcoma cell growth inhibition, synergistic combos for chromothripsis tumors, BGB or cisplatin IC20 combos (AID 1671453); settings: HTB85 osteosarcoma cells, drug combinations, stronger effect = higher value;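 note: cells exposed for 96 hours before readout; 0% = vehicle DMSO and 100% = high DMSO killing control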
# [6] = CRL2098 osteosarcoma cell growth inhibition, synergistic combos for chromothripsis tumors, BGB or cisplatin IC20 combos (AID 1671454); settings: CRL2098 osteosarcoma cells, drug combinations, stronger effect = higher value;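 note: cells exposed for 96 h before readout; 0% = vehicle DMSO and 100% = killing by high DMSO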
# [7] = HD-MB03 medulloblastoma cell growth inhibition, synergistic combos for chromothripsis tumors, BGB or cisplatin IC20 combos (AID 1671455; in the data active = inhibition above about 83%;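 note: 0% = vehicle DMSO and 100% = high DMSO as cytotoxic control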); settings: HD-MB03 medulloblastoma cells, stronger effect = higher value
# [8] = UWB1.289 ovarian carcinoma cell growth inhibition, synergistic combos for chromothripsis tumors, BGB or cisplatin combos (AID 1671456); settings: UWB1.289 ovarian carcinoma cells, stronger effect = higher value;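 note: cells exposed to compound for four days; 0% = vehicle DMSO and 100% = killing by high DMSO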
# [9] = LFS_MB_2R medulloblastoma cell growth inhibition, synergistic combos for chromothripsis tumors, cisplatin combos (AID 1671457); settings: LFS_MB_2R medulloblastoma cells, stronger effect = higher value;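 note: cells exposed to compound for four days before readout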
# [10] = MDA-MB-436 breast carcinoma cell growth inhibition, synergistic combos for chromothripsis tumors, BGB or cisplatin combos (AID 1671458; call rule not given here;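 note: cells exposed for 96 hours; 0% = vehicle DMSO and 100% = killing by high DMSO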); settings: MDA-MB-436 breast carcinoma growth inhibition, drug combinations, stronger effect = higher value
# [11] = UWB1.289_BRCA1 ovarian cancer growth, cell-based, BGB or cisplatin combinations (AID 1671459); settings: UWB1.289 BRCA1 ovarian carcinoma, drug combinations, stronger effect = higher value
# [12] = human astrocyte viability loss, single and combined drugs, cytotoxicity control for chromothriptic childhood tumor combination screen, cell-based, BGB or cisplatin IC20 combos (AID 1671460); settings: Human astrocytes, drug combinations, stronger effect = higher value;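 note: cells exposed to compounds for 96 hours before viability readout; 0% = vehicle and 100% = killing control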
# [13] = growth inhibition of BT084 medulloblastoma cells, cell-based, ICGC_MB145, cisplatin and BGB IC40 combos (AID 1671461); settings: drug combinations, stronger effect = higher value;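 note: cells exposed to drugs for 96 hours; 0% = vehicle DMSO and 100% = high DMSO full killing control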
# [14] = growth inhibition of RCMB18 medulloblastoma cells, cell-based, cisplatin and BGB IC40 combos (AID 1671462); settings: stronger effect = higher value;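 note: cells exposed to compound for four days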
# [15] = growth inhibition of CRL1545 osteosarcoma cells, cell-based, cisplatin and BGB IC20 combos (AID 1671464); settings: stronger effect = higher value;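 note: cells exposed to compound for 96 hours before readout; 0% = vehicle DMSO and 100% = high DMSO killing control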
# [16] = at 0.5 µM, stronger effect = higher value
# [17] = measured here: combination with BGB IC20, at 0.005 µM
# [18] = measured here: combination with BGB IC40, at 0.005 µM
# [19] = measured here: combination with BGB IC40, at 0.05 µM
# [20] = measured here: combination with cisplatin, at 0.5 µM, stronger effect = higher value
# [21] = measured here: combination with cisplatin, at 5 µM, stronger effect = higher value
# [22] = measured here: with BGB IC20 combination, at 0.5 µM
# [23] = measured here: with cisplatin IC20 combination, at 0.5 µM
# [24] = measured here: 5 uM single agent, at 5 µM
# [25] = measured here: combination with cisplatin, at 0.5 µM
# [26] = measured here: combination with cisplatin, at 5 µM
# [27] = measured here: with BGB IC20, at 0.5 µM
# [28] = measured here: with BGB IC20, at 5 µM
# [29] = measured here: with cisplatin IC20, at 0.5 µM
# [30] = measured here: with cisplatin IC20, at 5 µM
# [31] = measured here: combination with BGB at IC20, at 0.5 µM
# [32] = measured here: combination with cisplatin at IC20, at 0.5 µM
# [33] = measured here: combo with BGB at IC20, at 0.5 µM
# [34] = measured here: combo with cisplatin at IC20, at 0.5 µM
# [35] = measured here: inhibition with BGB combination, at 0.05 µM
# [36] = measured here: inhibition with cisplatin combination, at 0.05 µM
# [37] = measured here: BGB combination, at 0.5 µM
# [38] = measured here: BGB combination, at 5 µM
# [39] = measured here: cisplatin combination, at 0.5 µM
# [40] = measured here: cisplatin combination, at 5 µM
# [41] = BGB combination, concentration series, at 5 µM
# [42] = cisplatin combination, concentration series, at 5 µM
# [43] = measured here: combo with BGB IC20, at 0.5 µM
# [44] = measured here: combo with cisplatin IC20, at 0.5 µM
# [45] = cisplatin combination, at 0.5 µM
# [46] = measured here: BGB IC40 combination 0.05 uM, at 0.05 µM
# [47] = measured here: BGB IC40 combination, at 0.05 µM
compound,measurement,setting,value
COc1nc(N)nc2c1ncn2[C@@H]1O[C@H](CO)[C@@H](O)[C@H]1O,inhibition,[1]; [16],4.72% (inactive)
same,inhibition,[1]; [17],15.5%
same,inhibition,[1]; [18],9.31%
same,inhibition,[1]; [19],-38.6%
same,inhibition,[1]; [20],58.9%
same,inhibition,[1]; [21],5.54%
same,inhibition,"[2]; BGB combo, at 5 µM",-39.7%
same,inhibition,[2]; at 0.5 µM,-10.9% (inactive)
same,inhibition,"[2]; cisplatin combo, at 5 µM",-30.3%
same,inhibition,[2]; [22],-0.293%
same,inhibition,[2]; [23],-13.5%
same,inhibition,"[2]; single agent, at 5 µM",-2.81%
same,inhibition,"[3]; BGB IC20 combo, at 0.005 µM",-28.6%
same,inhibition,"[3]; BGB IC40 combo, at 0.005 µM",-6.48%
same,inhibition,"[3]; BGB IC40 combo, at 0.05 µM",-21%
same,inhibition,[3]; at 0.5 µM,-21.1% (inactive)
same,inhibition,"[3]; cisplatin combo, at 0.05 µM",-25.3%
same,inhibition,"[3]; cisplatin combo, at 0.5 µM",-22.6%
same,inhibition,"[3]; cisplatin combo, at 5 µM",-28.5%
same,inhibition,[3]; [24],-19.6%
same,inhibition,[4]; at 0.5 µM,-13.7% (inactive)
same,inhibition,[4]; [19],-35.3%
same,inhibition,[4]; [25],-34.3%
same,inhibition,[4]; [26],-13.1%
same,inhibition,[5]; at 0.5 µM,-19.2% (inactive)
same,inhibition,[5]; [27],-19.6%
same,inhibition,[5]; [28],-25.8%
same,inhibition,[5]; [29],-42.1%
same,inhibition,[5]; [30],-37.2%
same,inhibition,"[5]; single agent, at 5 µM",-10.5%
same,inhibition,[6]; at 0.5 µM,-31.4% (inactive)
same,inhibition,[6]; [31],-18.4%
same,inhibition,[6]; [32],-84.8%
same,inhibition,[7]; at 0.5 µM,-9.1% (inactive)
same,inhibition,[7]; [33],-11%
same,inhibition,[7]; [34],-9.78%
same,inhibition,[8]; at 0.5 µM,-10.1% (inactive)
same,inhibition,[8]; [35],-8.96%
same,inhibition,[8]; [36],-25.3%
same,inhibition,[9]; at 0.5 µM,-9.84% (inactive)
same,inhibition,[9]; [25],-1.3%
same,inhibition,[9]; [26],9.04%
same,inhibition,[10]; at 0.5 µM,-1.85% (inactive)
same,inhibition,[10]; [37],1.63%
same,inhibition,[10]; [38],-10.7%
same,inhibition,[10]; [39],-1.11%
same,inhibition,[10]; [40],-9.18%
same,inhibition,[11]; [41],-2.42%
same,inhibition,[11]; at 0.5 µM,-5.52% (inactive)
same,inhibition,[11]; [42],1.78%
same,inhibition,[12]; at 0.5 µM,-6.61% (inactive)
same,inhibition,[12]; [43],-1.7%
same,inhibition,[12]; [44],-14.9%
same,inhibition,[13]; at 0.5 µM,7.93% (inactive)
same,inhibition,[13]; [45],-30.4%
same,inhibition,"[13]; cisplatin combination, at 5 µM",16.2%
same,inhibition,[13]; [46],42.2%
same,inhibition,"[13]; single agent, at 5 µM",-18%
same,inhibition,[14]; at 0.5 µM,-13.9% (inactive)
same,inhibition,"[14]; cisplatin combo, at 5 µM",-23.5%
same,inhibition,[14]; [47],-4.14%
same,inhibition,[14]; [25],-19%
same,inhibition,"[14]; single agent, at 5 µM",15.2%
same,inhibition,[15]; at 0.5 µM,-24.6% (inactive)
same,inhibition,[15]; [22],-20.2%
same,inhibition,[15]; [23],-28.8%
same,inhibition,"[15]; single agent, at 0.05 µM",-9.67%
same,inhibition,"[15]; single agent, at 5 µM",-66.7%
C[C@H](NC(=O)c1ccccc1N=Cc1c(O)ccc2ccccc12)c1ccccc1,inhibition,[1]; [16],-32.5% (inactive)
same,inhibition,[1]; [17],-24.4%
same,inhibition,[1]; [18],-29.4%
same,inhibition,[1]; [19],-11%
same,inhibition,[1]; [20],-57.7%
same,inhibition,[1]; [21],-10%
same,inhibition,"[2]; BGB combo, at 5 µM",-7.69%
same,inhibition,[2]; at 0.5 µM,1.7% (inactive)
same,inhibition,"[2]; cisplatin combo, at 5 µM",-4.45%
same,inhibition,[2]; [22],-2.8%
same,inhibition,[2]; [23],-1.48%
same,inhibition,"[2]; single agent, at 5 µM",7.54%
same,inhibition,"[3]; BGB IC20 combo, at 0.005 µM",1.67%
same,inhibition,"[3]; BGB IC40 combo, at 0.005 µM",-1.06%
same,inhibition,"[3]; BGB IC40 combo, at 0.05 µM",7.65%
same,inhibition,[3]; at 0.5 µM,-7.38% (inactive)
same,inhibition,"[3]; cisplatin combo, at 0.05 µM",3.01%
same,inhibition,"[3]; cisplatin combo, at 0.5 µM",-7.71%
same,inhibition,"[3]; cisplatin combo, at 5 µM",-12.4%
same,inhibition,[3]; [24],5.4%
same,inhibition,[4]; at 0.5 µM,-6.38% (inactive)
same,inhibition,[4]; [19],-9.7%
same,inhibition,[4]; [25],-2.62%
same,inhibition,[4]; [26],12.2%
same,inhibition,[5]; at 0.5 µM,1.08% (inactive)
same,inhibition,[5]; [27],5.46%
same,inhibition,[5]; [28],7.19%
same,inhibition,[5]; [29],-9.86%
same,inhibition,[5]; [30],-2.37%
same,inhibition,"[5]; single agent, at 5 µM",12.6%
same,inhibition,[6]; at 0.5 µM,5.5% (inactive)
same,inhibition,[6]; [31],-35.4%
same,inhibition,[6]; [32],58.3%
same,inhibition,[7]; at 0.5 µM,6.83% (inactive)
same,inhibition,[7]; [33],11.2%
same,inhibition,[7]; [34],5.12%
same,inhibition,[8]; at 0.5 µM,17.4% (inactive)
same,inhibition,[8]; [35],3.84%
same,inhibition,[8]; [36],5.13%
same,inhibition,[9]; at 0.5 µM,-0.99% (inactive)
same,inhibition,[9]; [25],5.16%
same,inhibition,[9]; [26],4.48%
same,inhibition,[10]; at 0.5 µM,-1.91% (inactive)
same,inhibition,[10]; [37],-7.38%
same,inhibition,[10]; [38],-1.84%
same,inhibition,[10]; [39],-10.5%
same,inhibition,[10]; [40],-4.49%
same,inhibition,[11]; [41],-2.68%
same,inhibition,[11]; at 0.5 µM,1.55% (inactive)
same,inhibition,[11]; [42],4.86%
same,inhibition,[12]; at 0.5 µM,3.33% (inactive)
same,inhibition,[12]; [43],4.85%
same,inhibition,[12]; [44],-2.44%
same,inhibition,[13]; at 0.5 µM,-3.76% (inactive)
same,inhibition,[13]; [45],0.659%
same,inhibition,"[13]; cisplatin combination, at 5 µM",-186%
same,inhibition,[13]; [46],5.69%
same,inhibition,"[13]; single agent, at 5 µM",-0.461%
same,inhibition,[14]; at 0.5 µM,-3.35% (inactive)
same,inhibition,"[14]; cisplatin combo, at 5 µM",-10.8%
same,inhibition,[14]; [47],-9.58%
same,inhibition,[14]; [25],-13.6%
same,inhibition,"[14]; single agent, at 5 µM",3.49%
same,inhibition,[15]; at 0.5 µM,-10.6% (inactive)
same,inhibition,[15]; [22],-16.9%
same,inhibition,[15]; [23],-9.19%
same,inhibition,"[15]; single agent, at 0.05 µM",-20.9%
same,inhibition,"[15]; single agent, at 5 µM",-71%
NC(=O)c1ncn(C2OC(CO)C(O)C2O)c1O (stereo unspecified),inhibition,[1]; [16],-12.6% (inactive)
same,inhibition,[1]; [17],-7.32%
same,inhibition,[1]; [18],-2.51%
same,inhibition,[1]; [19],-10.8%
same,inhibition,[1]; [20],-6.4%
same,inhibition,[1]; [21],-30%
same,inhibition,"[2]; BGB combo, at 5 µM",5.04%
same,inhibition,[2]; at 0.5 µM,6.65% (inactive)
same,inhibition,"[2]; cisplatin combo, at 5 µM",-12.8%
same,inhibition,[2]; [22],16.7%
same,inhibition,[2]; [23],12.5%
same,inhibition,"[2]; single agent, at 5 µM",-11%
same,inhibition,"[3]; BGB IC20 combo, at 0.005 µM",6.56%
same,inhibition,"[3]; BGB IC40 combo, at 0.005 µM",-22.2%
same,inhibition,"[3]; BGB IC40 combo, at 0.05 µM",-25%
same,inhibition,[3]; at 0.5 µM,-19.3% (inactive)
same,inhibition,"[3]; cisplatin combo, at 0.05 µM",-25%
same,inhibition,"[3]; cisplatin combo, at 0.5 µM",-21.3%
same,inhibition,"[3]; cisplatin combo, at 5 µM",9.18%
same,inhibition,[3]; [24],-10.8%
same,inhibition,[4]; at 0.5 µM,-1.69% (inactive)
same,inhibition,[4]; [19],11.9%
same,inhibition,[4]; [25],14.5%
same,inhibition,[4]; [26],1.36%
same,inhibition,[5]; at 0.5 µM,-21.2% (inactive)
same,inhibition,[5]; [27],-45.8%
same,inhibition,[5]; [28],-14%
same,inhibition,[5]; [29],-13.3%
same,inhibition,[5]; [30],26.5%
same,inhibition,"[5]; single agent, at 5 µM",4.97%
